According to PubChem BioAssay AID588742 (Southern Research Specialized Biocontainment Screening …, 2011):
Among all 1,800 compounds or so, about 410 (23%) were called active. How the calls were made is not given here. Only a sample is shown. Entries with a potency or affinity are not part of this list.

test: viability of Vero cells under compound – cytotoxicity control for flavivirus capping enzyme inhibitors (AID 588742); conditions: cytotoxicity counter-screen; series mostly up to 40 µM

Row | Structure (SMILES) | outcome
1 | C=CCN=C1N[C@@H](c2cccc(C(F)(F)F)c2)C(C(=O)OC)=C(C)N1CC | inactive
2 | Cc1c(OC(=O)c2ccc([N+](=O)[O-])cc2)c2c(c[n+]1C)COC(C)(C)OC2 | inactive
3 | CCOC(=O)c1cc(-c2ccc(/C=C3/C(=O)NC(=O)C(C#N)=C3C)o2)ccc1Cl | inactive
4 | CCC(c1ccccc1)C(CC)c1cc(O)c(O)c(O)c1 (stereo not drawn) | inactive
5 | N#CC1=C(N)C2=C(N3CCCCC3)CCCC2C1(C#N)C#N (stereo not drawn) | inactive
6 | COc1ccc(C2Nc3cccc4cccc(c34)N2)cc1 | inactive
7 | COc1ccc(-c2cc(-c3ccc(Cl)cc3)c(C#N)c(SCC(=O)O)n2)cc1 | inactive
8 | CCOC(=O)/C(C#N)=C/c1c(N2CCN(CC)CC2)nc2c(C)cccn2c1=O | inactive
9 | CC(=O)N(C1=C(Cl)C(=O)c2ccccc2C1=O)c1ccc(C(=O)O)cc1 | inactive
10 | COc1ccccc1N(O)C1CC(=O)N(c2ccc(F)cc2)C1=O (stereo not drawn) | inactive
11 | O=S(c1ccccc1O)S(=O)c1ccccc1O (stereo not drawn) | inactive
12 | Cc1cc(=O)n(CCc2ccccc2)c(O)c1C#N | inactive
13 | CC1CC2=C(NC(=S)NC2c2ccccc2F)/C(=C/c2ccccc2F)C1 (stereo not drawn) | inactive
14 | COc1ccc(N2C(=O)C(Cl)=C(N3CCOCC3)C2=O)cc1 | inactive
15 | O=C1N=c2ccc(Br)cc2=C1c1sc(=S)n(NS(=O)(=O)c2ccccc2)c1O | inactive
16 | COC(=O)CN(c1ccccc1C)S(C)(=O)=O | inactive
17 | COc1cccc(/C=C2\SC(=S)N(C(Cc3ccccc3)C(=O)O)C2=O)c1 (stereo not drawn) | inactive
18 | COc1ccc(-c2csc(NC(=O)CSc3nc(C)nc4sc(C(=O)O)c(C)c34)n2)cc1 | inactive
19 | Oc1ccc(/C=N/NC(=S)Nc2cccnc2)c(O)c1O | inactive
20 | CCSc1ncc(Cl)c(C(=O)N(Cc2ccc(N(C)C)cc2)C2CCS(=O)(=O)C2)n1 (stereo not drawn) | inactive
21 | CCN(CCO)c1ccc(NC(=S)Nc2cccc(S(=O)(=O)N(C)C)c2)cc1 | inactive
22 | COc1ccc(NC(=S)NNc2ccc(S(=O)(=O)Nc3ccccc3C(=O)O)cc2[N+](=O)[O-])cc1 | inactive
23 | O=C1c2ccccc2C(=O)N1OS(=O)(=O)c1ccc(F)cc1 | inactive
24 | CC(C)=CCC1=C(OCC(=O)O)C(=O)c2ccccc2C1=O | inactive
25 | CN(C)NC(=S)Nc1ccc2nc(-c3ccccn3)c(-c3ccccn3)nc2c1 | inactive

Row | Structure (SMILES) | outcome
26 | CC(C)c1ccc(S(=O)(=O)c2n[nH]n3c2nc(=O)c2ccccc23)cc1 | inactive
27 | CC(C)c1ccc(S(=O)(=O)/N=C2\C=C(NS(=O)(=O)c3ccccc3)C(=O)c3ccccc32)cc1 | inactive
28 | Cc1ccc(C(C2C(=O)CC(C)(C)CC2=O)C2C(=O)CC(C)(C)CC2=O)s1 | inactive
29 | CC1=NN(c2ccc(C(=O)O)cc2)C(=O)/C1=C/c1ccc(-c2ccccc2F)o1 | inactive
30 | CC1=NN(c2ccc(Cl)c(C(=O)O)c2)C(=O)/C1=C\c1ccc(-c2ccc(C(=O)O)cc2)o1 | inactive
31 | COc1ccc(N2C(=NC(=O)CCCc3ccccc3)SC3CS(=O)(=O)CC32)cc1 (stereo not drawn) | inactive
32 | O=C1NC(=S)NC1=Cc1ccco1 | inactive
33 | O=C1C(=Cc2cccn2-c2ccc(O)cc2)C(=O)c2ccccc21 | inactive
34 | COC(=O)c1c(Cl)c2n3ccccc3c(C)c(-c3ccccc3)c-2c1C(=O)OC | inactive
35 | COc1ccc(C(C2C(=O)CC(C)(C)CC2=O)C2C(=O)CC(C)(C)CC2=O)cc1CO | inactive
36 | Cc1ccc(CCCNC(=O)C2CCC(=O)N(Cc3cccc(F)c3)C2)cc1 (stereo not drawn) | inactive
37 | CC(C)(C)OC(=O)N1CCN(C(=O)c2ncn(Cc3ccccc3)c2C(=O)N2CCN(C(=O)OC(C)(C)C)CC2)CC1 | inactive
38 | CC1(C(=O)NNC(=O)c2ccc([N+](=O)[O-])cc2)CC1(Br)Br (stereo not drawn) | inactive
39 | CCC(=O)NC(c1ccco1)c1cc(Cl)c2ccccc2c1O (stereo not drawn) | inactive
40 | O=C(O)COc1ccccc1C(Nc1ccccn1)c1cc(Cl)c2cccnc2c1O (stereo not drawn) | inactive
41 | CC(=O)NC(c1ccco1)c1cc(Cl)c2ccccc2c1O (stereo not drawn) | inactive
42 | COc1ccc(NC(=O)c2ccccn2)cc1OC | inactive
43 | C=CCS/C(N)=N\N=C\c1cc(Br)cc([N+](=O)[O-])c1O | inactive
44 | COc1cccc(CNC(=O)CCc2nnc3ccc(NCCCN4CCCC4=O)nn23)c1 | inactive
45 | CCOC(=O)C1Nc2ccccc2C2C(O)C(O)CC12 (stereo not drawn) | inactive
46 | COC1C=COC2(C)Oc3c(C)c(O)c4c(O)c(c(CN5CCN(C)CC5)c(O)c4c3C2=O)NC(=O)C(C)=CC=CC(C)C(O)C(C)C(O)C(C)C(OC(C)=O)C1C (stereo not drawn) | inactive
47 | O=C(C1=C(O)C(=O)N(Cc2ccco2)C1c1cccnc1)c1cc2ccccc2o1 (stereo not drawn) | inactive
48 | O=C(O)CN1C(=O)/C(=C\c2cccc(OCc3ccccc3F)c2)SC1=S | inactive
49 | COc1cc(NC(=O)CSc2ncnc3sc4c(c23)CCC(C)C4)c(C(=O)O)cc1OC (stereo not drawn) | inactive
50 | CCOC(=O)c1ccc2c(c1)n(CCO)c(C)[n+]2CC | inactive

Row | Structure (SMILES) | outcome
51 | Cc1cccc2cc(C#N)c(N3CCC(O)CC3)nc12 | inactive
52 | COc1cccc(N2C(=O)CC(Nc3ccc(N4CCOCC4)cc3)C2=O)c1 (stereo not drawn) | inactive
53 | Cc1cc(C(C2C(=O)CC(C)(C)CC2=O)C2C(=O)CC(C)(C)CC2=O)cc(C)c1OC(F)F | inactive
54 | O=C(/C=C/c1ccccc1)n1cnnc1SC/C=C/c1ccccc1 | inactive
55 | O=C(O)c1cc(NCc2ccc(F)cc2)ccc1N1CCOCC1 | inactive
56 | COC(=O)CCC(=O)OC1(C)C(=O)C2=CN(C3CC3)C(c3ccc(OC)cc3)=CC2=C(Br)C1=O (stereo not drawn) | inactive
57 | Cc1ccc(N2C(=O)C(Cl)=C(N3CCOCC3)C2=O)cc1Cl | inactive
58 | CCOc1cc(C(c2c(C)[nH][nH]c2=O)c2c(C)[nH][nH]c2=O)cc([N+](=O)[O-])c1O | inactive
59 | Cc1ccc(C)c(N=Cc2cc3c(cc2[N+](=O)[O-])OCO3)c1 | inactive
60 | O=[N+]([O-])c1cc2ccccc2c(O)c1O | inactive
61 | O=C(O)c1cc([N+](=O)[O-])c(Sc2nc3ccccc3[nH]2)c([N+](=O)[O-])c1 | inactive
62 | CCC1=NN2C(=N)/C(=C\c3ccc(OCc4cc(=O)n5nc(CC)sc5n4)c(OC)c3)C(=O)N=C2S1 | inactive
63 | Cc1c(C2CC(=O)N(c3ccccc3)C2=O)[nH]n(-c2ccccc2)c1=O (stereo not drawn) | inactive
64 | O=C(O)CCc1ccc(-c2ccc(Br)cc2)n1-c1ccc(O)cc1 | inactive
65 | CCCOc1cccc(C2C(C(=O)c3cc4ccccc4o3)=C(O)C(=O)N2c2cc(C)on2)c1 (stereo not drawn) | inactive
66 | O=c1c2ccccc2nc2ccc(NCc3ccco3)nn12 | inactive
67 | Cc1nn(-c2ccccc2)c(Cl)c1/C=N/Nc1ccc(S(=O)(=O)Nc2ccccc2C(=O)O)cc1[N+](=O)[O-] | inactive
68 | CCOc1cc(/C=N/Nc2ccc(S(=O)(=O)Nc3ccccc3C(=O)O)cc2[N+](=O)[O-])cc(Cl)c1O | inactive
69 | C=CCOc1cccc(C2C(C(=O)c3ccc(C)o3)=C(O)C(=O)N2c2nccs2)c1 (stereo not drawn) | inactive
70 | O=C1C(C=NCc2ccco2)=C(O)c2ccccc21 | inactive
71 | CC(C)C(C(=O)O)N1C(=O)/C(=C/C=C/c2ccco2)SC1=S (stereo not drawn) | inactive
72 | CC(C(=O)O)N1C(=O)/C(=C/C=C/c2ccco2)SC1=S (stereo not drawn) | inactive
73 | Cc1ccc(S(=O)(=O)NN/C(=N/S(=O)(=O)c2ccccc2)c2ccccc2)cc1 | inactive
74 | Cc1nn(-c2ccccc2)c2c1C(c1ccncc1)C(C#N)=C(N)O2 (stereo not drawn) | inactive
75 | CCn1nc([N+](=O)[O-])c(C(C#N)c2nc3ccccc3n2C)c(Cl)c1=O (stereo not drawn) | inactive

Row | Structure (SMILES) | outcome
76 | Cn1nc([N+](=O)[O-])c(C(C#N)c2nc3ccccc3n2C)c(Cl)c1=O (stereo not drawn) | inactive
77 | COC(=O)c1ccccc1N/C=C1\CCc2c(c(C)nn2-c2ccccn2)C1=O | inactive
78 | CCc1sc(/C=C(/C#N)C(N)=S)cc1[N+](=O)[O-] | inactive
79 | Cc1ccc(-n2nc(C)c3c2OC(N)=C(C#N)C3c2ccco2)cc1 (stereo not drawn) | inactive
80 | CCSc1nnc(NC(=O)c2nc(S(=O)(=O)Cc3ccc(F)cc3)ncc2Cl)s1 | inactive
81 | CCOC(=O)c1c(-c2ccc(-c3ccccc3)cc2)csc1NC(=O)C1C2CCC(O2)C1C(=O)O (stereo not drawn) | inactive
82 | Cc1noc(C)c1C(=O)Nc1ccc(N(C)C)cc1 | inactive
83 | CCC(=O)OC1(C)C(=O)C=C2C=C(C3CC3)OC=C2C1=O (stereo not drawn) | inactive
84 | COc1ccc(/C=N/NC(=O)c2nnn(-c3nonc3N)c2CN(C)C2CCCCC2)cc1 | inactive
85 | C#CCOc1c(Cl)cc(/C=C2/C(=O)ON=C2C)cc1OCC | inactive
86 | COc1cc(/C=C2\S/C(=N/S(=O)(=O)Cc3ccccc3)NC2=O)c([N+](=O)[O-])cc1OC | inactive
87 | COc1ccc(S(=O)(=O)Nc2c(O)ccc3ccccc23)cc1OC | inactive
88 | NC(=S)n1[nH]c(-c2ccc([N+](=O)[O-])cc2)c(N=Nc2ccccc2[N+](=O)[O-])c1=O | inactive
89 | CN1C(=O)/C(=C/c2ccc(C(=O)Nc3ccc(O)cc3C(=O)O)cc2)SC1=S | inactive
90 | Cc1cccc(C)c1NC(=S)NC(=O)c1ccc(Br)o1 | inactive
91 | CS(=O)(=O)c1ncc(Cl)c(C(=O)Nc2ccc(N3CCOCC3)cc2)n1 | inactive
92 | CCC(CO)Oc1cc(NCc2cccc(C)c2)c2ncn(C(C)C)c2c1 (stereo not drawn) | inactive
93 | CC1(C)CC(=O)C2=C(C1)c1c(ccc3ccccc13)NC2c1cc([N+](=O)[O-])cc([N+](=O)[O-])c1O (stereo not drawn) | inactive
94 | N=C1/C(=C\c2ccc(OC(=O)c3ccccc3Cl)cc2)C(=O)N=C2SC(N3CCOCC3)=NN12 | inactive
95 | Nc1nc(C2C(=O)CCCC2=O)cs1 | inactive
96 | O=C(Nc1c(F)c(F)c(F)c(F)c1F)NC1CCCCC1 | inactive
97 | O=C(O)c1ccccc1N=Nc1c(O)[nH]c2ccc([N+](=O)[O-])cc12 | inactive
98 | CC(C)c1ccc(N2C(=O)C(Cl)=C(N3CCOCC3)C2=O)cc1 | inactive
